Test results: publication PMC9911399, “Two distinct binding modes provide the RNA-binding protein RbFox with extraordinary sequence specificity”
Residue numbers refer to the chain shown, from its start. Whole data set: some 16,000 sequences, median “ka relative to ugcaugu” near 0.096, cut for the highest 2% near 0.35. Shown is part of a subset that was picked to be rich in the highest values.

T1: RBFOX1 RRM RbFoxmut (Fox-RRM*) (Homo sapiens, UniProt Q9NWB1 109-208, R118D;E147R;N151S;E152T)
T1 sequence: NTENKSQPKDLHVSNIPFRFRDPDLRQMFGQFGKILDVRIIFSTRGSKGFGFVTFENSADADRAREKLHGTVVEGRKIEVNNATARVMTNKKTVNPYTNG

B1: UCAUCAU (DNA:RNA)
RNA: GGGAGACCGGAAUUCAGAUUGUCCUCAUCAUUUAAAUCCCGUCGUAGCCACCA
DNA 1: CAATCTGAATTCCGGTCTCCC
DNA 2: TGGTGGCTACGACGGGATT
B2: UGCGCUU (DNA:RNA)
RNA: B1 RNA with C26G, A27C, U28G, A30U
DNA 1: CAATCTGAATTCCGGTCTCCC
DNA 2: TGGTGGCTACGACGGGATT
B3: AUGACGC (DNA:RNA)
RNA: B1 RNA with U25A, C26U, A27G, U28A, A30G, U31C
DNA 1: CAATCTGAATTCCGGTCTCCC
DNA 2: TGGTGGCTACGACGGGATT
B4: CACUACU (DNA:RNA)
RNA: B1 RNA with U25C, C26A, A27C, C29A, A30C
DNA 1: CAATCTGAATTCCGGTCTCCC
DNA 2: TGGTGGCTACGACGGGATT
B5: CAUAUAU (DNA:RNA)
RNA: B1 RNA with U25C, C26A, A27U, U28A, C29U
DNA 1: CAATCTGAATTCCGGTCTCCC
DNA 2: TGGTGGCTACGACGGGATT
B6: CGAAACU (DNA:RNA)
RNA: B1 RNA with U25C, C26G, U28A, C29A, A30C
DNA 1: CAATCTGAATTCCGGTCTCCC
DNA 2: TGGTGGCTACGACGGGATT
B7: GUAAAUG (DNA:RNA)
RNA: B1 RNA with U25G, C26U, U28A, C29A, A30U, U31G
DNA 1: CAATCTGAATTCCGGTCTCCC
DNA 2: TGGTGGCTACGACGGGATT
B8: ACGAUUG (DNA:RNA)
RNA: B1 RNA with U25A, A27G, U28A, C29U, A30U, U31G
DNA 1: CAATCTGAATTCCGGTCTCCC
DNA 2: TGGTGGCTACGACGGGATT
B9: GAGAUUG (DNA:RNA)
RNA: GGGAGACCGGAAUUCAGAUUGUCCGAGAUUGUUAAAUCCCGUCGUAGCCACCA
DNA 1: CAATCTGAATTCCGGTCTCCC
DNA 2: TGGTGGCTACGACGGGATT
B10: GAGAAUG (DNA:RNA)
RNA: B9 RNA with U29A
DNA 1: CAATCTGAATTCCGGTCTCCC
DNA 2: TGGTGGCTACGACGGGATT
B11: GAGACCG (DNA:RNA)
RNA: B9 RNA with U29C, U30C
DNA 1: CAATCTGAATTCCGGTCTCCC
DNA 2: TGGTGGCTACGACGGGATT
B12: CGGAAUG (DNA:RNA)
RNA: B9 RNA with G25C, A26G, U29A
DNA 1: CAATCTGAATTCCGGTCTCCC
DNA 2: TGGTGGCTACGACGGGATT
B13: ACGAAUC (DNA:RNA)
RNA: B9 RNA with G25A, A26C, U29A, G31C
DNA 1: CAATCTGAATTCCGGTCTCCC
DNA 2: TGGTGGCTACGACGGGATT
B14: GAGAGCA (DNA:RNA)
RNA: B9 RNA with U29G, U30C, G31A
DNA 1: CAATCTGAATTCCGGTCTCCC
DNA 2: TGGTGGCTACGACGGGATT
B15: GAGCAUG (DNA:RNA)
RNA: B9 RNA with A28C, U29A
DNA 1: CAATCTGAATTCCGGTCTCCC
DNA 2: TGGTGGCTACGACGGGATT
B16: ACGAAUG (DNA:RNA)
RNA: B9 RNA with G25A, A26C, U29A
DNA 1: CAATCTGAATTCCGGTCTCCC
DNA 2: TGGTGGCTACGACGGGATT
B17: GAGCAUC (DNA:RNA)
RNA: B9 RNA with A28C, U29A, G31C
DNA 1: CAATCTGAATTCCGGTCTCCC
DNA 2: TGGTGGCTACGACGGGATT
B18: CUAAAUG (DNA:RNA)
RNA: B9 RNA with G25C, A26U, G27A, U29A
DNA 1: CAATCTGAATTCCGGTCTCCC
DNA 2: TGGTGGCTACGACGGGATT
B19: CUAUAAG (DNA:RNA)
RNA: B1 RNA with U25C, C26U, C29A, U31G
DNA 1: CAATCTGAATTCCGGTCTCCC
DNA 2: TGGTGGCTACGACGGGATT
B20: GUCAGCC (DNA:RNA)
RNA: B9 RNA with A26U, G27C, U29G, U30C, G31C
DNA 1: CAATCTGAATTCCGGTCTCCC
DNA 2: TGGTGGCTACGACGGGATT
B21: GCACGGU (DNA:RNA)
RNA: B1 RNA with U25G, U28C, C29G, A30G
DNA 1: CAATCTGAATTCCGGTCTCCC
DNA 2: TGGTGGCTACGACGGGATT
B22: CUAAUAG (DNA:RNA)
RNA: B9 RNA with G25C, A26U, G27A, U30A
DNA 1: CAATCTGAATTCCGGTCTCCC
DNA 2: TGGTGGCTACGACGGGATT
B23: UCCGCGC (DNA:RNA)
RNA: B1 RNA with A27C, U28G, A30G, U31C
DNA 1: CAATCTGAATTCCGGTCTCCC
DNA 2: TGGTGGCTACGACGGGATT
B24: UAGAAUC (DNA:RNA)
RNA: B9 RNA with G25U, U29A, G31C
DNA 1: CAATCTGAATTCCGGTCTCCC
DNA 2: TGGTGGCTACGACGGGATT
B25: CCCAGAA (DNA:RNA)
RNA: B1 RNA with U25C, A27C, U28A, C29G, U31A
DNA 1: CAATCTGAATTCCGGTCTCCC
DNA 2: TGGTGGCTACGACGGGATT
B26: UAGAAUG (DNA:RNA)
RNA: B9 RNA with G25U, U29A
DNA 1: CAATCTGAATTCCGGTCTCCC
DNA 2: TGGTGGCTACGACGGGATT
B27: CAGAAUG (DNA:RNA)
RNA: B9 RNA with G25C, U29A
DNA 1: CAATCTGAATTCCGGTCTCCC
DNA 2: TGGTGGCTACGACGGGATT
B28: CAGAUUG (DNA:RNA)
RNA: B9 RNA with G25C
DNA 1: CAATCTGAATTCCGGTCTCCC
DNA 2: TGGTGGCTACGACGGGATT
B29: UAGAUUG (DNA:RNA)
RNA: B9 RNA with G25U
DNA 1: CAATCTGAATTCCGGTCTCCC
DNA 2: TGGTGGCTACGACGGGATT
B30: GAGCACA (DNA:RNA)
RNA: B9 RNA with A28C, U29A, U30C, G31A
DNA 1: CAATCTGAATTCCGGTCTCCC
DNA 2: TGGTGGCTACGACGGGATT
B31: UGGCUAC (DNA:RNA)
RNA: B9 RNA with G25U, A26G, A28C, U30A, G31C
DNA 1: CAATCTGAATTCCGGTCTCCC
DNA 2: TGGTGGCTACGACGGGATT

Each binder was assayed against T1, RBFOX1 RRM RbFoxmut (Fox-RRM*) (assay: EMSA; HiTS-Eq, 1 nM pool, 10 min; buffer printed only for the single-RNA assays: 10 mM Tris pH 7.5, 150 mM NaCl, 3.4 mM EDTA, 0.001% NP-40, 30 C). Conditions: tags: His6 N-terminal (pET28a); label: 5' 32P.
Summary of the method: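 Relative association constants, normalised to the cognate motif, were derived by comparing read counts of each RNA species with those of the control reaction. The RNA sequenced was the free fraction, separated by 8% native PAGE after a 10 min equilibration in 50 µL of 1 nM 5′-radiolabelled RNA (7 randomized nucleotides) with increasing concentrations of purified wild-type or mutant RbFox RRM.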

Binder | binding signal
B1 | 0.0991 KA relative to UGCAUGU
B2 | 0.095 KA relative to UGCAUGU
B3 | 0.0829 KA relative to UGCAUGU
B4 | 0.0793 KA relative to UGCAUGU
B5 | 0.114 KA relative to UGCAUGU
B6 | 0.0571 KA relative to UGCAUGU
B7 | 0.125 KA relative to UGCAUGU
B8 | 0.234 KA relative to UGCAUGU
B9 | 0.314 KA relative to UGCAUGU
B10 | 1.5 KA relative to UGCAUGU
B11 | 0.0845 KA relative to UGCAUGU
B12 | 1.43 KA relative to UGCAUGU
B13 | 0.283 KA relative to UGCAUGU
B14 | 0.151 KA relative to UGCAUGU
B15 | 1.12 KA relative to UGCAUGU
B16 | 1.2 KA relative to UGCAUGU

Binder | binding signal
B17 | 0.278 KA relative to UGCAUGU
B18 | 0.0852 KA relative to UGCAUGU
B19 | 0.0991 KA relative to UGCAUGU
B20 | 0.0902 KA relative to UGCAUGU
B21 | 0.289 KA relative to UGCAUGU
B22 | 0.0844 KA relative to UGCAUGU
B23 | 0.0955 KA relative to UGCAUGU
B24 | 0.125 KA relative to UGCAUGU
B25 | 0.0718 KA relative to UGCAUGU
B26 | 0.953 KA relative to UGCAUGU
B27 | 1.17 KA relative to UGCAUGU
B28 | 0.225 KA relative to UGCAUGU
B29 | 0.194 KA relative to UGCAUGU
B30 | 0.0821 KA relative to UGCAUGU
B31 | 0.0987 KA relative to UGCAUGU
